Reference: PubChem BioAssay
Calls of active or inactive are those of the source. Unless noted, how the calls were made is not given here.

Assays:
[1] = test system: Wnt5a (protein binding on small-molecule microarray); test: small molecules binding Wnt5a protein – biophysical, small-molecule microarray, 635/667 nm fluorescence, primary screen (AID 1142); details: 635 nm fluorescence, higher = more signal;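 further: fluorescence read at 667 nm with signal to noise per printed feature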
[2] = ATP-based viability of Huh7 replicon cells – cell-based, CellTiter-Glo luminescence, basal, 48 h, cytotoxicity control for HCV replication inhibitor project, primary screen (AID 1143); details: higher = more signal, called active from +8 up or from −8 down;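 further: Huh7 hepatoma cells carrying a hepatitis C replication reporter with no stimulus; test concentration not given here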
[3] = Pseudomonas biofilm growth suppression – PAO1 strain, BacTiter-Glo luminescence, LB-PBS, primary screen (AID 1144); details: P. aeruginosa PAO1 biofilm, 12 h, higher = more signal
[4] = basal CRE-LacZ reporter activity in PC12 – cell-based, unstimulated, primary screen (AID 1145); details: no forskolin, luminescence, 4.5 h, higher = more signal, called active from +8 up or from −8 down
[5] = forskolin-driven CRE-LacZ activity in PC12 – cell-based, CRE-LacZ reporter, forskolin-stimulated, primary screen (AID 1146); details: luminescence, 4.5 h, higher = more signal, called active from +8 up or from −8 down;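 further: PC12 cells with 6xCRE LacZ reporter stimulated by forskolin 10 µM; beta-galactosidase reporter signal reflecting CREB driven transcription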
[6] = target: Streptavidin (Streptomyces avidinii) (UniProt P22629); test: compounds binding control protein streptavidin – biophysical, small-molecule microarray, 635/667 nm fluorescence, artefact control for SMM compound annotation, primary screen (AID 1147); details: higher = more signal;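 further: signal reflects streptavidin binding to arrayed compounds as a control protein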
Sequence of Streptavidin (Streptomyces avidinii) (P22629 whole entry, looked up): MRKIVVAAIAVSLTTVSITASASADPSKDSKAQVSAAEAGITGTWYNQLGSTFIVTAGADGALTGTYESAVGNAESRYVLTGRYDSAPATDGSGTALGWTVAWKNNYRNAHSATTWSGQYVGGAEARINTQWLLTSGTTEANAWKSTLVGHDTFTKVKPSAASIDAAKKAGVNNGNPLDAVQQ

[7] = probe aInhba binding on compound microarray – biochemical, small-molecule microarray, 635/667 nm fluorescence, primary screen (AID 1148); details: higher = more signal;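 further: score merges 667nm spot fluorescence with signal-to-noise for antibody binding to printed compounds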
[8] = target: Torsin-1A (Homo sapiens) (UniProt O14656); test: TOR1A wild-type binding on microarray – cell lysate, small-molecule microarray, lysate, 635/667 nm, primary screen (AID 1149); details: COS7 hTOR1A-WT lysate, 635 nm fluorescence, higher = more signal
Sequence of Torsin-1A (Homo sapiens) (O14656 whole entry, looked up): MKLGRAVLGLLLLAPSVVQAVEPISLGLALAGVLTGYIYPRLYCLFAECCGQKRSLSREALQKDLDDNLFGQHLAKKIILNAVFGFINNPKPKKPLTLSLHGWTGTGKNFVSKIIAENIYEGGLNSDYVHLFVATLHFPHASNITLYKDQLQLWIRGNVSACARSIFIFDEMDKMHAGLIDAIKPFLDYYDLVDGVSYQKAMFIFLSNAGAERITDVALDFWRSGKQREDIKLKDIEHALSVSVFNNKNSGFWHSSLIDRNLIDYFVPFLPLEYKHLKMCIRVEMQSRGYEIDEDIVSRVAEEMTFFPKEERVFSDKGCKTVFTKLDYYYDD

[9] = target: Torsin-1A (Homo sapiens) (UniProt O14656); test: torsin A mutant lysate binding on microarrays – cell lysate, small-molecule microarray, COS7 lysate, 635/667 nm fluorescence, primary screen (AID 1150); details: COS7 hTOR1A mutant lysate, 635 nm fluorescence, higher = more signal;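 further: score pools 667 nm emission and signal to noise measuring lysate protein binding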
[10] = test system: Sonic hedgehog protein (Shh); test: Sonic hedgehog microarray binding compounds – biochemical, small-molecule microarray, 635/667 nm fluorescence, primary screen (AID 1151); details: 635 nm fluorescence, higher = more signal;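 further: Shh protein binding to compounds spotted on small-molecule microarray slides; score combines spot fluorescence intensity with signal-to-noise across triplicate slides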
[11] = optical density shifts of acrAB sulA E. coli – strain DRC41, OD650, 48 h, E. coli filamentation inducer project, primary screen (AID 1152); details: higher = more signal, called active from +8 up or from −8 down;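 further: E. coli MC1000 strain DRC41 lacking acrAB efflux pump and sulA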
[12] = probe aLefty1 binding on compound microarray – biochemical, small-molecule microarray, 635/667 nm fluorescence, primary screen (AID 1153); details: higher = more signal;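 further: score merges spot fluorescence with signal-to-noise ratio from the scanned slide images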
[13] = plasmodial surface anion channel blockers, osmotic lysis – cell-based, P. falciparum Indochina, OD700, 1 h, primary screen (AID 1154); details: P. falciparum Indochina infected RBC osmotic lysis, higher = more signal, called active from +8 up or from −8 down
[14] = plasmodial surface anion channel blockers, osmotic lysis – cell-based, P. falciparum Indochina, OD700, 2 h, primary screen (AID 1155);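 further: lysis reports solute entry through the parasite surface anion channel PSAC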; details: P. falciparum Indochina infected erythrocytes, higher = more signal, called active from +8 up or from −8 down
[15] = changes in parasitized red cell lysis, either direction – P. falciparum Indochina, OD700, 3 h, PSAC antagonist project, primary screen (AID 1156); details: P. falciparum-infected erythrocytes, osmotic lysis, higher = more signal, called active from +8 up or from −8 down
[16] = plasmodial surface anion channel blockers, osmotic lysis – cell-based, P. falciparum Indochina, OD700, 18 h, primary screen (AID 1157); details: P. falciparum Indochina infected erythrocytes, osmotic lysis OD700, 18 h; higher = more signal, called active from +8 up or from −8 down
[17] = S6 kinase pathway phospho-S6 level changes – cell-based, A549, cytoblot, luminescence, serum-stimulated, primary screen (AID 1158); details: 5 h, higher = more signal;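 further: serum-stimulated A549 lung adenocarcinoma cells; signal is phosphorylated S6 detected by cytoblot immunostaining with HRP secondary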
[18] = target: NADPH oxidase 2 (Homo sapiens) (UniProt P04839); test: compounds shifting NOX2 Amplex Red fluorescence – cell-based, HEK293-NOX2, PMA-stimulated, NOX inhibitor project, primary screen (AID 1159); details: 45 min, higher = more signal, called active from +8 up or from −8 down; further: test concentration not given here
Sequence of NADPH oxidase 2 (Homo sapiens) (P04839 whole entry, looked up): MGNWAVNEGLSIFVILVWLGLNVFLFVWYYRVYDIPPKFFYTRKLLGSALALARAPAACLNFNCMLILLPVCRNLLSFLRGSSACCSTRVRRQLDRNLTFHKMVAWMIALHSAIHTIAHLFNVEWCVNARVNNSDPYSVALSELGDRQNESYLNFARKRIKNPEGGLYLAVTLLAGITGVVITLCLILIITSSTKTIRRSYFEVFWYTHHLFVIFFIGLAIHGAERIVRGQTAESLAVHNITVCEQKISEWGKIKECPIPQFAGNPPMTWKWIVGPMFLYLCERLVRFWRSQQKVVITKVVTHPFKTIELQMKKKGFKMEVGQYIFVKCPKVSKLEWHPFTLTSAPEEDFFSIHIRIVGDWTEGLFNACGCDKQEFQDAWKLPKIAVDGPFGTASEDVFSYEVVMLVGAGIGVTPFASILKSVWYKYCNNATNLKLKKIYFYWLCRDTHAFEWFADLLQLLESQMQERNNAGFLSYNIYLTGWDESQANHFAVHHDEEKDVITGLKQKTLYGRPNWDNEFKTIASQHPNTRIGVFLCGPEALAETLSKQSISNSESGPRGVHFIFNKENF

[19] = target: NADPH oxidase 4 (Homo sapiens) (UniProt Q9NPH5); test: compounds shifting NOX4 Amplex Red fluorescence – cell-based, HEK293-NOX4, tetracycline-induced, NOX inhibitor project, primary screen (AID 1160); details: HEK293-NOX4, Amplex Red H2O2 fluorescence, 45 min; higher = more signal, called active from +8 up or from −8 down
Sequence of NADPH oxidase 4 (Homo sapiens) (Q9NPH5 whole entry, looked up): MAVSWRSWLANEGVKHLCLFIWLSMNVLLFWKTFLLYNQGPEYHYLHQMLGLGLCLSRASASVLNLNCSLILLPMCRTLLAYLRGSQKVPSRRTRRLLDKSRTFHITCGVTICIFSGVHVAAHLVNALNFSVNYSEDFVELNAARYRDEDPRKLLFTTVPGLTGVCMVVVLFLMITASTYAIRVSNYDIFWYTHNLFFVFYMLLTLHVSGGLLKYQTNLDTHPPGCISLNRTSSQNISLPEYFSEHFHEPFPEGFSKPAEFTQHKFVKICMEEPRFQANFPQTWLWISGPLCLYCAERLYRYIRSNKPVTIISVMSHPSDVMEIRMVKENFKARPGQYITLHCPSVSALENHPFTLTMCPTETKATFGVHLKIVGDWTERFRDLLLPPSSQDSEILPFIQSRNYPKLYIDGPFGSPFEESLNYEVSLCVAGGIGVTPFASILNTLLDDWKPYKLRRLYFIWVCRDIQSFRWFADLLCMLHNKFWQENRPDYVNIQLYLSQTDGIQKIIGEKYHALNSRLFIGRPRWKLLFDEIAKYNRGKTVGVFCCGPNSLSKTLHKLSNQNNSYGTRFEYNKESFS

[20] = target: NADPH oxidase 5 (Homo sapiens) (UniProt Q96PH1); test: compounds shifting NOX5 Amplex Red fluorescence – cell-based, HEK293-NOX5, NOX inhibitor project, primary screen (AID 1161); details: HEK293-NOX5, ionomycin, 45 min, higher = more signal
Sequence of NADPH oxidase 5 (Homo sapiens) (Q96PH1 whole entry, looked up): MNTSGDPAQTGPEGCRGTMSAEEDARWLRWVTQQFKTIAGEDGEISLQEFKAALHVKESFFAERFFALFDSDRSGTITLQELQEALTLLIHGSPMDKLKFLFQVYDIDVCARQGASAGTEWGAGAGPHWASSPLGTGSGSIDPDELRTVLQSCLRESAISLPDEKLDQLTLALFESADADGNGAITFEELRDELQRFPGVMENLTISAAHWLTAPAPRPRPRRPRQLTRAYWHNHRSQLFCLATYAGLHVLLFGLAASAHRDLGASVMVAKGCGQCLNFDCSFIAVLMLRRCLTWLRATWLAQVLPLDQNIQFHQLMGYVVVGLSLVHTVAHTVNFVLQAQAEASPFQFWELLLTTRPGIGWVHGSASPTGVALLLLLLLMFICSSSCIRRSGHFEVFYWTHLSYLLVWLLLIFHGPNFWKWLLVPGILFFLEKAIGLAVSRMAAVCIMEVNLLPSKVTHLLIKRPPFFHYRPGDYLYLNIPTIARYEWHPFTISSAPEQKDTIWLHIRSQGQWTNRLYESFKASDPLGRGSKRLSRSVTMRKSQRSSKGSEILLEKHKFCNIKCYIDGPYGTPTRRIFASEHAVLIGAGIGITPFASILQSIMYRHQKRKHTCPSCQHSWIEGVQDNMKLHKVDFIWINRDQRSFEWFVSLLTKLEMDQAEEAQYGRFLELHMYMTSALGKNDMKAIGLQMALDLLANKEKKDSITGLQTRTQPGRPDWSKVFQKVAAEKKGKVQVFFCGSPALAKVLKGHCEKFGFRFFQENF

| Structure (SMILES) | composite z-score [1] | z-score [2] | z-score [3] | z-score [4] | z-score [5] | composite z-score [6] | composite z-score [7] | composite z-score [8] | composite z-score [9] | composite z-score [10] | z-score [11] | composite z-score [12] | z-score [13] | z-score [14] | z-score [15] | z-score [16] | z-score [17] | z-score [18] | z-score [19] | z-score [20] |
| --- | --- | --- | --- | --- | --- | --- | --- | --- | --- | --- | --- | --- | --- | --- | --- | --- | --- | --- | --- | --- |
| O=C1OCC=C[C@H]2OC34C=CCN(Cc5ccccc5)C(=O)[C@H]3N(CCO)C(=O)[C@@H]4[C@@H]12 (stereo not given in full) | -0.744 | 0.154 (inactive) | -0.992 (inactive) | -1.31 (inactive) | -0.773 (inactive) | -1.09 | -0.307 | -2.02 | -0.768 | -0.722 | 2.41 (inactive) | -0.0104 | 0.286 (inactive) | -0.44 (inactive) | -1.32 (inactive) | -1.34 (inactive) | 0.262 | 1.53 (inactive) | 1.18 (inactive) | 1.75 |
| CCOC(=O)C[C@H]1[C@H](OC(=O)Cc2ccc3c(c2)OCO3)[C@@H](NC(=O)c2ccc3ccccc3c2)c2cc(OCCCO)ccc2N1C(=O)Cc1ccc(OC)cc1 | -0.0175 | -0.602 (inactive) | -0.0536 (inactive) | 4.83 (inactive) | 0.135 (inactive) | 0.348 | 0.386 | 0.242 | 0.485 | 0.673 | 2.54 (inactive) | -0.0626 | 18 (active) | 2.41 (inactive) | -1.47 (inactive) | -0.15 (inactive) | 2.6 | -0.629 (inactive) | 0.799 (inactive) | 1.08 |
| COC(=O)[C@@]1(Cc2ccccc2)[C@H]2c3cc(C(=O)N4CCCC4)n(CCN4CNCC4=O)c3C[C@H]2CN1C(=O)c1ccccc1 | -0.042 | -0.119 (inactive) | 0.351 (inactive) | -0.182 (inactive) | -0.768 (inactive) | 2.04 | 0.202 | -0.0625 | 1.02 | -0.535 | -1.1 (inactive) | 0.0176 | -0.469 (inactive) | -1.05 (inactive) | 0.423 (inactive) | -1.63 (inactive) | 0.212 | 0.122 (inactive) | 1.61 (inactive) | 0.595 |
| [N-]=[N+]=NCc1ccccc1C[C@@]1(C(=O)O)N=C(c2ccc(OCCCO)cc2)O[C@@H]1c1ccccc1N=[N+]=[N-] | -0.0964 | -2.2 (inactive) | -0.439 (inactive) | 0.488 (inactive) | 0.142 (inactive) | 0.312 | 0.0073 | 0.0819 | 0.0245 | -0.165 | 0.051 (inactive) | 0.337 | 30.3 (active) | 24.4 (active) | 1.44 (inactive) | 5.12 (inactive) | -0.272 | -0.0613 (inactive) | 1.21 (inactive) | 0.819 |
| C[C@H]1C2[C@H](Cc3ccccc3)NC(=O)[C@]23C(=O)N[C@H](Cc2ccccc2)C(=O)N[C@@H](Cc2ccccc2)C(=O)NC/C=C\C/C=C/C3[C@@H]2O[C@]12C (stereo not given in full) | 0.0327 | -3.18 (inactive) | 0.593 (inactive) | 0.311 (inactive) | -1.85 (inactive) | -0.214 | 0.173 | -0.0236 | 0.147 | 1.65 | 0.839 (inactive) | 0.305 | 3.27 (inactive) | 0.358 (inactive) | -0.0925 (inactive) | 0.0094 (inactive) | 0.654 | 0.453 (inactive) | 1.1 (inactive) | 1.26 |
| O=C1O[C@@H](c2ccccc2)[C@@H](c2ccccc2)N2[C@@H](c3ccc(OCCO)cc3)[C@]3(C(=O)Nc4ccc(C#CCCO)cc43)[C@@H](C(=O)N3CCN(c4ncccn4)CC3)[C@H]12 | 0.544 | -0.284 (inactive) | -0.132 (inactive) | 0.478 (inactive) | 0.0989 (inactive) | 0.509 | 0.0403 | 0.376 | 0.5 | 1.93 | 0.533 (inactive) | 0.242 | 3.54 (inactive) | 1.71 (inactive) | -1.56 (inactive) | 0.664 (inactive) | -0.436 | 2 (inactive) | 0.677 (inactive) | 0.589 |
| C=C(COC)C(=O)CC[C@H](OC(=O)c1ccccc1-c1ccccc1C(=O)O)c1cccc(OCCO)c1 | 2.01 | -8.1 (active) | -0.805 (inactive) | 0.102 (inactive) | 0.683 (inactive) | -1.8 | -0.0332 | 2.33 | 2.6 | 2.34 | 0.0418 (inactive) | 0.333 | 3.26 (inactive) | 1.91 (inactive) | 0.281 (inactive) | 1.36 (inactive) | 0.29 | 0.635 (inactive) | 0.112 (inactive) | -2.96 |
| COC(=O)Cn1c(C(=O)N2CCCC2)cc2c1C[C@H]1CN(C(=O)c3ccccc3)[C@@](Cc3ccc(OC)cc3)(C(=O)OC)[C@@H]21 | 0.381 | -2.77 (inactive) | 0.74 (inactive) | 1.72 (inactive) | 1.59 (inactive) | 0.927 | 0.711 | -0.0629 | 0.306 | -0.812 | -1.45 (inactive) | 0.51 | 15.3 (active) | 2.13 (inactive) | 1.68 (inactive) | 1.43 (inactive) | -0.56 | 0.857 (inactive) | 0.778 (inactive) | 2.44 |
